Source: PubChem BioAssay (NCI)
Compounds without any hit were thinned out: in the full panel of roughly 83,000, 20% have a hit.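 Testing used 96-well plates and a 48-hour single-concentration exposure. Example: -40 means 40% of the starting cells died.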 Calls of active or inactive are those of the source. How the source made its calls: active means growth percent below 10; inactive means the rest.

Experiments:
Assay in all cases: NCI-60 one-dose screen, 48 h (100 = growth as untreated, 0 = no growth, -100 = all killed)
[1] = test system: HCT-15 colon; conditions: 10 µM unless noted
[2] = test system: SNB-19 CNS; conditions: 10 µM unless noted
[3] = test system: U251 CNS; conditions: 10 µM unless noted
[4] = test system: PC-3 prostate; conditions: 10 µM unless noted
[5] = test system: SK-MEL-5 melanoma; conditions: 10 µM unless noted
[6] = test system: UACC-62 melanoma; conditions: 10 µM unless noted
[7] = test system: LOX IMVI melanoma; conditions: 10 µM unless noted
[8] = test system: SK-MEL-28 melanoma; conditions: 10 µM unless noted
[9] = test system: SK-MEL-2 melanoma; conditions: 10 µM unless noted
[10] = test system: EKVX NSCLC; conditions: 10 µM unless noted
[11] = test system: SN12C renal; conditions: 10 µM unless noted
[12] = test system: UO-31 renal; conditions: 10 µM unless noted
[13] = test system: TK-10 renal; conditions: 10 µM unless noted
[14] = test system: ACHN renal; conditions: 10 µM unless noted
[15] = test system: A498 renal; conditions: 10 µM unless noted
[16] = test system: CCRF-CEM leukemia; conditions: 10 µM unless noted
[17] = test system: MOLT-4 leukemia; conditions: 10 µM unless noted
[18] = test system: CAKI-1 renal; conditions: 10 µM unless noted
[19] = test system: SNB-75 CNS; conditions: 10 µM

Measured: growth

COc1ccc2c(c1)[nH]c(=O)c1c3cc(C)c(C)cc3cn21
active: [1] -87.5% | [3] -97.1% | [4] -54.9% | [7] -99.2% | [8] -7.4% | [9] -4.76% | [11] -43.6% | [12] -31.4% | [13] -34% | [16] -68.1% | [17] -10.9%
inactive: [2] 25.6% | [5] 10.3% | [6] 42.5% | [10] 35.4% | [14] 17.5% | [15] 42%

COc1ccc(S(=O)(=O)n2ccc(-c3ccc4c(c3)CCC(C)(C)O4)n2)cc1OC
inactive: [1] 71.9% | [2] 87.4% | [3] 79.5% | [4] 69.5% | [5] 28.2% | [6] 63.9% | [7] 76.7% | [8] 91% | [9] 56.2% | [11] 83.1% | [12] 68.5% | [13] 72.1% | [14] 78% | [18] 58.3% | [15] 52.8% | [16] 82.2% | [17] 63.8%

Oc1ccccc1/C=N/NC(=S)NC1CC2C=CC1C2 (stereo unspecified)
inactive: [1] 35.5% | [19] 105% | [2] 82.3% | [4] 75.6% | [5] 78.3% | [6] 82.9% | [7] 44.9% | [8] 83.1% | [10] 95.3% | [11] 92.8% | [12] 49.8% | [13] 103% | [14] 73.6% | [18] 67.1% | [15] 96.2% | [16] 49.5% | [17] 56.6%

COc1cc(C2CC(c3ccc4c(c3)OCO4)=NN2C(C)=O)cc(OC)c1OC (stereo unspecified)
inactive: [1] 40.4% | [2] 47.6% | [3] 28.2% | [4] 43.8% | [5] 11.7% | [6] 46.2% | [7] 35.7% | [8] 52.7% | [10] 38.7% | [11] 46.3% | [13] 38.2% | [15] 28.8% | [16] 16% | [17] 36%
active: [19] -12.1% | [18] 2.4%

CC(C)OC(=O)N1CCOCC1
inactive: [1] 101% | [2] 98.5% | [3] 101% | [4] 86.9% | [5] 106% | [6] 98.6% | [7] 102% | [8] 101% | [9] 101% | [10] 126% | [11] 97.7% | [13] 101% | [18] 105% | [15] 90.3% | [16] 102% | [17] 110%

Nc1cccc(Cl)c1N
inactive: [1] 96.5% | [19] 76.9% | [2] 116% | [3] 110% | [4] 90.8% | [5] 104% | [6] 108% | [7] 86.6% | [8] 119% | [10] 92% | [12] 71.2% | [13] 93% | [14] 90.4% | [18] 96.4% | [15] 114% | [16] 71% | [17] 93.1%

COc1ccc2[nH]c(=O)c3c4ccccc4cn3c2c1
inactive: [19] 56.5% | [2] 27.9% | [5] 35.1% | [8] 54.7% | [9] 50.5% | [10] 39.1% | [11] 21.5% | [13] 16.9% | [14] 23.2% | [15] 50.3%
active: [1] 9.19% | [3] 9.8% | [4] 7.65% | [7] 4.23% | [12] 9.09% | [16] -31.2% | [17] 6.08%

O=C(CCl)N(C1CCCCC1)C1CCCCC1
active: [7] -3.14%
inactive: [1] 98.4% | [19] 95.7% | [2] 109% | [3] 104% | [4] 93.7% | [5] 93.3% | [8] 104% | [9] 108% | [10] 104% | [11] 107% | [12] 98.3% | [13] 104% | [14] 109% | [18] 98.7% | [15] 91.7% | [16] 42.6% | [17] 110%

CCOC(=O)C1CCNC(=O)C1=O (stereo unspecified)
inactive: [1] 111% | [19] 101% | [2] 101% | [3] 111% | [4] 105% | [5] 101% | [7] 97.8% | [8] 112% | [9] 107% | [10] 122% | [11] 97.3% | [12] 94.2% | [13] 103% | [14] 105% | [18] 97.8% | [15] 110% | [16] 93.7% | [17] 96.6%

CCN(CC)CCOc1ccc(Cl)c(C)c1
inactive: [1] 104% | [19] 93.4% | [2] 101% | [3] 107% | [4] 101% | [6] 104% | [7] 101% | [8] 107% | [10] 111% | [11] 108% | [12] 86.5% | [13] 116% | [14] 104% | [15] 103% | [16] 98.4% | [17] 99.8%

CC(C)(C)OC(=O)NCCc1ccc(N=C=S)cc1
inactive: [1] 55.9% | [2] 84.7% | [3] 75.4% | [4] 66.3% | [5] 86.1% | [6] 54.8% | [7] 56% | [8] 69% | [9] 53.8% | [10] 89.7% | [11] 90.6% | [12] 62.7% | [14] 80.3% | [15] 70.2% | [16] 30.2% | [17] 69%

Fc1ccc(Nc2ncnc3ccc(-c4cnc5[nH]ccc5c4)cc23)cc1Cl
active: [19] -65.2% | [3] -68.2% | [7] -44.4% | [11] -14.2% | [12] -73.8% | [14] -66.7%
inactive: [1] 31.1% | [2] 40.7% | [4] 27.5% | [5] 21% | [6] 44.8% | [8] 57.4% | [10] 14.8% | [15] 77.4% | [16] 40% | [17] 45.6%

C=C(C)[C@@H]1C[C@@H]2Cc3cc(F)ccc3N1O2
active: [16] -47.4%
inactive: [1] 92.9% | [19] 95.9% | [2] 105% | [3] 89.5% | [4] 95% | [5] 95.3% | [7] 94.6% | [8] 107% | [9] 98.1% | [10] 85.9% | [11] 98.6% | [12] 77.4% | [13] 97% | [14] 95.4% | [18] 98% | [15] 95.2%

NC1=NN(O)C2=CC([N+](=O)[O-])C=CC2=N1 (stereo unspecified)
inactive: [1] 101% | [19] 99.5% | [2] 119% | [3] 109% | [4] 86.5% | [5] 109% | [6] 122% | [7] 83.7% | [10] 99.5% | [11] 112% | [12] 93.3% | [13] 121% | [14] 105% | [18] 93.8% | [15] 109% | [16] 104% | [17] 111%

COc1ccc(/C=C(\C#N)c2cc(OC)c3c(c2)OCO3)cc1
active: [5] -58.9% | [17] 7.91%
inactive: [1] 15.7% | [2] 37.8% | [3] 20.8% | [4] 23% | [6] 39.3% | [7] 19.2% | [8] 67.8% | [9] 43.6% | [10] 50.4% | [11] 23.8% | [12] 39.9% | [13] 49.6% | [18] 40.7% | [15] 35.5% | [16] 14.7%

Cc1ccc(S(=O)(=O)n2cc(C(=O)C(=O)N3CCOCC3)c3ccccc32)cc1
inactive: [1] 96.6% | [2] 99.5% | [3] 93.8% | [4] 67.5% | [5] 88.1% | [6] 68.1% | [7] 83.9% | [8] 117% | [9] 97% | [10] 88% | [11] 87.8% | [12] 59.7% | [13] 94.6% | [14] 83.9% | [18] 80.1% | [15] 118% | [16] 93.6% | [17] 81.5%

COc1ccc(Nc2nc(N)nc3c2CCN(Cc2ccc(OC)cc2OC)C3=O)cc1
inactive: [1] 91% | [2] 72.2% | [3] 75.4% | [4] 90% | [5] 80.7% | [6] 68% | [7] 71.9% | [8] 90% | [9] 93.7% | [10] 81.5% | [11] 70.7% | [12] 60.3% | [13] 84.8% | [14] 80.7% | [18] 92.9% | [15] 76.8% | [16] 86.1% | [17] 80.7%

Nc1nc(-c2ccccc2)c(CCCOc2ccc(NC(=O)CBr)cc2)c(=O)[nH]1
inactive: [1] 101% | [2] 91.1% | [3] 86.4% | [4] 107% | [5] 92.9% | [6] 90.3% | [7] 20.3% | [8] 104% | [9] 101% | [10] 117% | [11] 91.5% | [12] 71% | [13] 102% | [14] 96.2% | [18] 106% | [15] 103% | [16] 29.1% | [17] 96.1%
